Compound activity (PubChem BioAssay)
TRAIL sens C8 = sensitizes caspase-8 expressing cells to TRAIL; NB7+C8 cells + TRAIL, ATPlite viability luminescence; inhibition (viability loss, TRAIL sensitization), % at 10 µM; AID 624354; hit rate 1% among 360,000;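 active means compounds causing at least 50% loss of cell viability in the single-dose screen, relative to plate controls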
HSP90 inh = inhibitors of HSP90 luciferase refolding in rabbit reticulocyte lysate; luciferase refolding luminescence, 3 h; inhibition, % at 5.6 µM; hit rate 0.91% among 290,000;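 active means inhibition above the screen-wide mean plus 3 SD, computed separately per campaign, cut at about 16% in these data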;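 further: 0% = DMSO wells and 100% = 60 µM geldanamycin wells; inhibitors lower the luminescence because luciferase stays unfolded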
Platelet DG rel = platelet dense granule release activity. human platelet-rich plasma, SFLLRN dense granule ATP release, luminescence. inhibition, %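 (compounds screened at 7.5 µM in platelet-rich plasma)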. hit rate 0.22% among 300,000. AID 1663;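 active means mean replicate score, as percent of positive control, at or above 50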
TWEAK-Fn14 inh = inhibitors of TWEAK-Fn14 interaction signaling. TWEAK-stimulated Fn14 reporter cells, luciferase luminescence, 8 h. inhibition, % at 10 µM. hit rate 2% among 360,000. AID 1159606; in the data active means inhibition above about 50%
TROY NFkB inh = TROY signaling inhibition; hit rate 0.98% among 360,000; inhibition, % at 10 µM; Q293 LMP1-TROYcd NF-kB luciferase reporter, 4 h; AID 1347056;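 active means compounds whose plate-normalised and pattern-corrected inhibition of the luciferase reporter signal at the single screening dose is 50% or more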
PPC-1+TRAIL kill = PPC-1 cancer cell killing with TRAIL present; cell killing (% activity), % at 4 µM or 5 µM; PPC-1 cells + TRAIL, ATPLite viability luminescence; hit rate 0.41% among 220,000;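 active means cell killing above 50% in the first pass at 4 µM, then a duplicate retest at 5 µM averaging 50% or more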;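 further: plate controls were cells with TRAIL plus DMSO for no effect and medium-only wells lacking cells for full effect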
* = called active by the depositor; ! = not confirmed by another sample. Compounds with a hit are over-represented: about 3.5% of the library has one in this group of screens.

For Cc1cccc2nc(CSc3nnc4ccccn34)cn12 the results were TRAIL sens C8 0.6, HSP90 inh 8.3, Platelet DG rel 8.7, TWEAK-Fn14 inh 50.2*, TROY NFkB inh -13.7 and PPC-1+TRAIL kill 16.8.
CC(=O)Nc1ccc2sccc2c1 was read as TRAIL sens C8 -13.5, HSP90 inh -1.5, Platelet DG rel -2.9, TWEAK-Fn14 inh 10.3, TROY NFkB inh -13.6 and PPC-1+TRAIL kill 10.7.
O=C(Nc1ccc2c(c1)OCCO2)c1cccc2nc3ccccc3nc12 was read as TRAIL sens C8 60.1*, HSP90 inh 0.6, Platelet DG rel 0.9, TWEAK-Fn14 inh 19.3, TROY NFkB inh 5.0 and PPC-1+TRAIL kill 23.1.
`COc1ccc(/C=C(\C#N)C(=O)N2CCOCC2)cc1Br` gave TRAIL sens C8 -31.9, HSP90 inh -0.2, Platelet DG rel 8.0, TWEAK-Fn14 inh -0.7, TROY NFkB inh -10.1 and PPC-1+TRAIL kill -5.2.
CC[n+]1ccccc1/C=C/c1ccc(N(C)C)cc1 was read as TRAIL sens C8 32.1, HSP90 inh -5.4, Platelet DG rel 6.0, TWEAK-Fn14 inh 38.4, TROY NFkB inh 25.5 and PPC-1+TRAIL kill 26.8.
For Cc1onc(-c2c(F)cccc2Cl)c1C(=O)OCC(=O)N(C)c1ccccc1 the results were TRAIL sens C8 -8.1, TWEAK-Fn14 inh 1.9 and TROY NFkB inh 7.8.
CC(C)(C)c1cc(=O)[nH]c(SCc2ccccc2Cl)n1 was read as TRAIL sens C8 -11.4, HSP90 inh 5.2, Platelet DG rel 2.9, TWEAK-Fn14 inh -4.6, TROY NFkB inh 54.1* and PPC-1+TRAIL kill -5.9.
`Cc1ccc(S(=O)(=O)N(CC(=O)N=Nc2c(O)[nH]c3ccccc23)c2cccc(C)c2)cc1` gave TRAIL sens C8 -5.6, HSP90 inh -0.7, Platelet DG rel -10.2, TWEAK-Fn14 inh 52.0*, TROY NFkB inh 33.3 and PPC-1+TRAIL kill -11.2.
For O=C(Nc1ccc(Cl)c(Cl)c1)Nc1ccc(N2CCCC2)c(S(=O)(=O)Nc2ccccc2Cl)c1 the results were TRAIL sens C8 33.5, HSP90 inh -1.5, Platelet DG rel 0.9, TWEAK-Fn14 inh 68.3*, TROY NFkB inh 21.0 and PPC-1+TRAIL kill 11.6.
For Cc1occc1C(=O)N/N=C/c1ccc2c(c1)OCO2 the results were TRAIL sens C8 35.1, HSP90 inh 13.8, Platelet DG rel 125.6*, TWEAK-Fn14 inh 63.9*, TROY NFkB inh 4.6 and PPC-1+TRAIL kill 21.8.
CC(C)CN1C(=O)CSCC1(C)C(=O)NCc1ccccc1 (stereo not given) was read as TRAIL sens C8 9.9.
Screening CCN1CCN(Cc2ccc(NC(=O)c3cc(NC(=O)c4cc5cccc(OC)c5o4)cc(OC)c3)cc2C(F)(F)F)CC1 returned TRAIL sens C8 94.8*, Platelet DG rel -0.2, TWEAK-Fn14 inh 60.1*!, TROY NFkB inh -10.8 and PPC-1+TRAIL kill 14.2.
`Cc1ccc2c(c1)N(CCCC(=O)NCCCN1CCCCC1)C(=O)CO2` gave TRAIL sens C8 -1.9, HSP90 inh -4.1, Platelet DG rel 18.5, TWEAK-Fn14 inh 63.7* and TROY NFkB inh -7.4.
`Cc1cc(C)cc(SCc2noc(C(=O)NCC3CC3)c2C(=O)NCC2CC2)c1` gave Platelet DG rel -1.7.
N=c1n(CC(=O)c2ccc(Br)s2)c2ccccc2n1Cc1ccccc1 was read as TRAIL sens C8 55.6*, HSP90 inh 4.0, Platelet DG rel -8.7, TWEAK-Fn14 inh -8.9, TROY NFkB inh 16.2 and PPC-1+TRAIL kill 2.8.
Screening COc1ccccc1N(C)S(=O)(=O)c1ccc(C(=O)Nc2nc(C)cs2)cc1 returned TRAIL sens C8 -3.5, HSP90 inh -1.9, Platelet DG rel -5.1, TWEAK-Fn14 inh 38.3, TROY NFkB inh 23.2 and PPC-1+TRAIL kill -6.4.
For FC(F)(F)c1ccccc1-n1c(-c2ccco2)n[nH]c1=S the results were TRAIL sens C8 -7.2, HSP90 inh 7.6, Platelet DG rel -14.5, TWEAK-Fn14 inh 87.6* and TROY NFkB inh 25.5.
For Cc1sc2nc(SCC(=O)Nc3ccc(Cl)c(C(=O)O)c3)[nH]c(=O)c2c1C the results were TRAIL sens C8 10.5, TWEAK-Fn14 inh 52.4* and TROY NFkB inh 24.7.
For CC(SC#N)C(=O)C12CC3CC(CC(C3)C1)C2 (stereo not given) the results were TRAIL sens C8 2.2, HSP90 inh 1.3, Platelet DG rel 6.5, TWEAK-Fn14 inh 72.0*, TROY NFkB inh 41.1 and PPC-1+TRAIL kill 2.7.
`Cc1ccnc(NC(=O)c2cc3ccccc3oc2=O)c1` gave TRAIL sens C8 10.8, HSP90 inh 0.3, Platelet DG rel 7.6, TWEAK-Fn14 inh 59.6*, TROY NFkB inh -30.1 and PPC-1+TRAIL kill 28.1.
`CN(C)c1nc(C=C(C#N)C#N)c(Cl)n1-c1ccc(F)cc1` gave TRAIL sens C8 -18.8, HSP90 inh 1.0, Platelet DG rel 1.3, TWEAK-Fn14 inh 71.8*, TROY NFkB inh 16.2 and PPC-1+TRAIL kill 7.3.
Screening COc1cc2c(cc1OC)C(c1ccc(-c3cc(Cl)ccc3Cl)o1)=NCC2 returned TRAIL sens C8 36.5, HSP90 inh 0.7, Platelet DG rel 2.1, TWEAK-Fn14 inh 35.5, TROY NFkB inh 7.5 and PPC-1+TRAIL kill 9.1.
`O=C(CC1C(=O)NCCN1CCCc1ccccc1)NCCc1ccccc1Cl` (stereo not given) gave TRAIL sens C8 -10.8, HSP90 inh 12.1, Platelet DG rel -4.0, TWEAK-Fn14 inh -1.9 and TROY NFkB inh -7.5.
For COc1ccc(C(=O)N2CC3(C)CC2CC(C)(C)C3)cc1 (stereo not given) the results were TRAIL sens C8 -11.0, HSP90 inh 3.2, Platelet DG rel -0.8, TWEAK-Fn14 inh 6.1, TROY NFkB inh 66.0* and PPC-1+TRAIL kill 20.0.
Screening COc1ccc2c(c1)-c1c(ssc1=S)C(C)(C)N2 returned TRAIL sens C8 -18.5, HSP90 inh -2.3, Platelet DG rel -4.8, TWEAK-Fn14 inh 92.3*, TROY NFkB inh 50.5* and PPC-1+TRAIL kill 17.4.
For CC(=O)c1c(C)oc2c1C(=O)c1ccccc1C2=O the results were TRAIL sens C8 39.0, HSP90 inh 1.6, Platelet DG rel 1.9, TWEAK-Fn14 inh 23.8, TROY NFkB inh 27.9 and PPC-1+TRAIL kill 8.0.
For O=C(NC(c1ccc(-c2ccccc2)cc1)c1cnccn1)C1CCN(Cc2cccc(C(F)(F)F)c2)CC1 (stereo not given) the results were TRAIL sens C8 19.2, TWEAK-Fn14 inh -8.2 and TROY NFkB inh 25.1.
Screening Cc1cccc(NCc2cc(Cl)ccc2O)n1 returned TRAIL sens C8 -2.2, HSP90 inh -3.4, Platelet DG rel -8.1, TWEAK-Fn14 inh -15.0, TROY NFkB inh -20.5 and PPC-1+TRAIL kill 11.6.
Screening O=c1oc2ccccc2cc1-c1csc(Nc2nc3ccc(F)cc3s2)n1 returned HSP90 inh -1.2, Platelet DG rel 20.3 and PPC-1+TRAIL kill 5.9.
O=C(C#Cc1ccccc1)c1ccccc1 was read as TRAIL sens C8 93.2*, TWEAK-Fn14 inh 75.9* and TROY NFkB inh 37.4.
`Cc1cccc(-c2cc(C(=O)N/N=C/c3cccnc3)c3ccccc3n2)c1` gave TRAIL sens C8 11.2, Platelet DG rel 14.0, TWEAK-Fn14 inh -40.2 and TROY NFkB inh -8.2.
